# Calls of active or inactive are those of the source. Unless noted, how the calls were made is not given here.
# Tests used:
# [1] = anti-His antibody binders, primary screen, artefact control for SMM control protein annotation, biochemical, small-molecule microarray, 635 nm fluorescence (AID 1128); conditions: anti-His Alexa647 antibody binding, higher = more signal;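 further: score merges feature fluorescence with signal-to-noise for each printed compound spot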
# [2] = tested on: Human papillomavirus type 1a E7 protein (residues 1-88); test: HPV1a E7 small-molecule binders, primary screen, biochemical, small-molecule microarray, residues 1-88, 635 nm (AID 1129); conditions: small-molecule microarray binding, fluorescence 635 nm; higher = more signal
# [3] = biological target: Focal adhesion kinase 1 (Homo sapiens) (UniProt Q05397); test: small-molecule microarray binders of FAK, primary screen, biochemical, 635/667 nm fluorescence, BSA, DTT (AID 1130); conditions: PTK2 binding, 635 nm fluorescence, higher = more signal;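 further: composite of spot emission at 667 nm and signal to noise over triplicate slides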
# [4] = tested on: Fibrinogen (Alexa647-labelled); test: fibrinogen binders on compound microarrays, profiling panel, artefact control for SMM control-protein annotation, biochemical, small-molecule microarray, 635/667 nm fluorescence (AID 1131); conditions: fibrinogen-A647 binding fluorescence, higher = more signal;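 further: z-score merges 667 nm fluorescence with per-spot signal-to-noise over triplicate slides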
# [5] = biological target: Follistatin (Homo sapiens) (UniProt P19883); test: follistatin binders on small-molecule microarrays, primary screen, biochemical, small-molecule microarray, 635/667 nm fluorescence (AID 1132); conditions: FST binding, 635 nm fluorescence, higher = more signal
# [6] = biological target: Fibroblast growth factor 2 (Homo sapiens) (UniProt P09038); test: FGF2 binders on small-molecule microarrays, primary screen, biochemical, small-molecule microarray, 635/667 nm fluorescence (AID 1133); conditions: small-molecule microarray binding, FGF2, fluorescence 635/667; higher = more signal
# [7] = mitochondrial membrane potential change in A549 cells, profiling panel, cell-based, JC-1 fluorescence, basal, 24 h, 100 nL (AID 1138); conditions: higher = more signal;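 further: A549 lung adenocarcinoma cells under basal conditions with no added stimulus; test concentration not given here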
# Lefty1 = Lefty1 binders on small-molecule microarrays, primary screen, biochemical, small-molecule microarray, 635/667 nm fluorescence (AID 1139); conditions: small-molecule microarray binding, fluorescence 635/667; higher = more signal
# [8] = tested on: wheat germ agglutinin (Triticum aestivum), Alexa647-labelled; test: wheat germ agglutinin binders on compound microarrays, profiling panel, artefact control for SMM control-protein annotation, biochemical, small-molecule microarray, 635/667 nm fluorescence (AID 1140); conditions: WGA-A647 binding, 635 nm fluorescence, higher = more signal;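 further: score merges 667 nm feature emission with signal to noise over triplicate slides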
# [9] = biological target: Luciferin 4-monooxygenase (Photinus pyralis) (UniProt P08659); test: firefly luciferase enzyme inhibitors, primary screen, biochemical, luminescence, purified enzyme, 2006 set (AID 1141); conditions: SteadyGlo luminescence, 30 min, higher = more signal, called active from +8 up or from −8 down;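 further: cell-free assay with purified firefly luciferase at 100 ng per well in PBS; test concentration not given here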
# [10] = tested on: Wnt5a (protein binding on small-molecule microarray); test: Wnt5a binders on small-molecule microarray, primary screen, biophysical, 635/667 nm fluorescence (AID 1142); conditions: 635 nm fluorescence, higher = more signal;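 further: fluorescence read at 667 nm with signal to noise per printed feature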
# [11] = cell viability in Huh7 cells, primary screen, cytotoxicity control for HCV replication inhibitor project, CellTiter-Glo luminescence, basal, 48 h (AID 1143); conditions: Huh7 HCV replicon, higher = more signal, called active from +8 up or from −8 down;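 further: Huh7 hepatoma cells carrying a hepatitis C replication reporter with no stimulus; test concentration not given here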
# [12] = P. aeruginosa biofilm formation inhibitors, primary screen, PAO1 strain, BacTiter-Glo luminescence, LB-PBS (AID 1144); conditions: 12 h, higher = more signal
# [13] = CREB reporter modulators without forskolin, primary screen, cell-based, PC12, CRE-LacZ reporter, unstimulated (AID 1145); conditions: no forskolin, luminescence, 4.5 h, higher = more signal, called active from +8 up or from −8 down
# [14] = CREB reporter modulators under forskolin, primary screen, cell-based, PC12, CRE-LacZ reporter, forskolin-stimulated (AID 1146); conditions: luminescence, 4.5 h, higher = more signal, called active from +8 up or from −8 down;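 further: PC12 cells with 6xCRE LacZ reporter stimulated by forskolin 10 µM; beta-galactosidase reporter signal reflecting CREB driven transcription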
# [15] = biological target: Streptavidin (Streptomyces avidinii) (UniProt P22629); test: streptavidin binders on small-molecule microarray, primary screen, artefact control for SMM compound annotation, biophysical, 635/667 nm fluorescence (AID 1147); conditions: streptavidin binding, higher = more signal;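 further: signal reflects streptavidin binding to arrayed compounds as a control protein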
# [16] = small-molecule binders of probe aInhba, primary screen, biochemical, small-molecule microarray, 635/667 nm fluorescence (AID 1148); conditions: higher = more signal;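 further: score merges 667nm spot fluorescence with signal-to-noise for antibody binding to printed compounds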
# Torsin-1A (Homo sapiens) [17] = biological target: Torsin-1A (Homo sapiens) (UniProt O14656); test: torsin A binders from cell lysate, primary screen, small-molecule microarray, wild-type, 635/667 nm (AID 1149); conditions: COS7 hTOR1A-WT lysate, 635 nm fluorescence, higher = more signal
# Torsin-1A (Homo sapiens) [18] = biological target: Torsin-1A (Homo sapiens) (UniProt O14656); test: small-molecule binders of mutant TOR1A in lysate, primary screen, cell lysate, small-molecule microarray, COS7 lysate, 635/667 nm fluorescence (AID 1150); conditions: COS7 hTOR1A mutant lysate, 635 nm fluorescence, higher = more signal;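 further: score pools 667 nm emission and signal to noise measuring lysate protein binding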
# [19] = tested on: Sonic hedgehog protein (Shh); test: small-molecule binders of Shh protein, primary screen, biochemical, small-molecule microarray, 635/667 nm fluorescence (AID 1151); conditions: small-molecule microarray binding, 635 nm fluorescence; higher = more signal;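 further: Shh protein binding to compounds spotted on small-molecule microarray slides; score combines spot fluorescence intensity with signal-to-noise across triplicate slides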
# Sequence of Follistatin (Homo sapiens) (P19883 whole entry, looked up): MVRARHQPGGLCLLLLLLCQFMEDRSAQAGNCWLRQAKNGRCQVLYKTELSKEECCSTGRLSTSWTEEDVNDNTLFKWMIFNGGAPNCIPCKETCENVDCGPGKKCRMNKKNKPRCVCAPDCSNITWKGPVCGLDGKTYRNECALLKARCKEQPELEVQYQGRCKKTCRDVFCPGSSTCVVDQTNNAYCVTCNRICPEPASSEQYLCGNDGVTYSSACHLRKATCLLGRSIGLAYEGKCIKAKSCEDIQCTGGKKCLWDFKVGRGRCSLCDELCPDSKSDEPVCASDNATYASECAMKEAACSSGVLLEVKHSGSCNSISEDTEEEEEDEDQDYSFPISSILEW
# Sequence of Torsin-1A (Homo sapiens) (O14656 whole entry, looked up): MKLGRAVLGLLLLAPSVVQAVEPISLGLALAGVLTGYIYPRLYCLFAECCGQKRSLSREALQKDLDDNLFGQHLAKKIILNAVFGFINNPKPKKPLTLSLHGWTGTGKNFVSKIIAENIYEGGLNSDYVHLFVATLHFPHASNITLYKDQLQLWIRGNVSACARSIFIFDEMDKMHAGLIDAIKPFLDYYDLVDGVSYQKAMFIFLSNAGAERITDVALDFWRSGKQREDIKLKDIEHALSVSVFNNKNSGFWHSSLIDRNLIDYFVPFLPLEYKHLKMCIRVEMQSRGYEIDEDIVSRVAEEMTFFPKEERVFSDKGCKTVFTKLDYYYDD
# Sequence of Luciferin 4-monooxygenase (Photinus pyralis) (P08659 whole entry, looked up): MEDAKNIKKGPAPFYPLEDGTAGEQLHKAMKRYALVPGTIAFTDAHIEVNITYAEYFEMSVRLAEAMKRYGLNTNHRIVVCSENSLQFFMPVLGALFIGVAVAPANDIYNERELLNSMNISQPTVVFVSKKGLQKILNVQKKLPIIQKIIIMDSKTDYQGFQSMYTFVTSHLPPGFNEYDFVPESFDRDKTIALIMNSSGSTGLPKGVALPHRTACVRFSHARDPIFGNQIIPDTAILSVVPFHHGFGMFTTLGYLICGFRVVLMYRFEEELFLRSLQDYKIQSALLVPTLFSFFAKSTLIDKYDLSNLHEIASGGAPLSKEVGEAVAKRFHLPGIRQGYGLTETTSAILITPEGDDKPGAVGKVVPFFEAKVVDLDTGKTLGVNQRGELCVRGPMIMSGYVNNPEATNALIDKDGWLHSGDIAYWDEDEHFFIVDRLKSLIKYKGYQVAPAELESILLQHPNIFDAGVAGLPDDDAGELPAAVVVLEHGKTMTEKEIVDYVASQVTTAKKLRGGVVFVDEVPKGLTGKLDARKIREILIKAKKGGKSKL
# Sequence of Focal adhesion kinase 1 (Homo sapiens) (Q05397 whole entry, looked up): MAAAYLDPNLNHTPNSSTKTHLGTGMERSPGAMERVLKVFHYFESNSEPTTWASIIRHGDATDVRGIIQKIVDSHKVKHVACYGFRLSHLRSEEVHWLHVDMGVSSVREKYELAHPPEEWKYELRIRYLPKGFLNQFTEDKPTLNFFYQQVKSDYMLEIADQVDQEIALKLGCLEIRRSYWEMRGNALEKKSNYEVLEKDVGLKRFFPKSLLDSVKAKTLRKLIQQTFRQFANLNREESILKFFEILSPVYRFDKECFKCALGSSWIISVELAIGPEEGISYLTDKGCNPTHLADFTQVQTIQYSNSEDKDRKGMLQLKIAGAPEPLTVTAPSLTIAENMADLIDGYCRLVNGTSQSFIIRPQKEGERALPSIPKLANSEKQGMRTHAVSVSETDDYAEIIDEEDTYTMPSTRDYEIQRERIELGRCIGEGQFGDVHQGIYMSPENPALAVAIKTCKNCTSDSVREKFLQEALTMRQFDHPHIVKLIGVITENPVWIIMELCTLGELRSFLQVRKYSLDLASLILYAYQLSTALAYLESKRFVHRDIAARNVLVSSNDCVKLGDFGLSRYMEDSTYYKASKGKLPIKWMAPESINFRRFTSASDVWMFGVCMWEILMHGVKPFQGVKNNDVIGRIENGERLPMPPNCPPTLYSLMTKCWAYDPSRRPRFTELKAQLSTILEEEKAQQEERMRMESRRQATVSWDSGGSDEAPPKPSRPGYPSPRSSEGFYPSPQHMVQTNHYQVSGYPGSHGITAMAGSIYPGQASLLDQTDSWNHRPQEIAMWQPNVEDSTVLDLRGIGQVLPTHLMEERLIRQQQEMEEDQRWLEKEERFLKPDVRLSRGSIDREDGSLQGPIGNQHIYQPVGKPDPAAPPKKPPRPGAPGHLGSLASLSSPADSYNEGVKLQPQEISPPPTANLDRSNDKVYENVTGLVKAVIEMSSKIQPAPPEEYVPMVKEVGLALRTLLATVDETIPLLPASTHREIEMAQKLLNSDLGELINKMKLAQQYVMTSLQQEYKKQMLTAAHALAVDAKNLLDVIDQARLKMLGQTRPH
# Sequence of Streptavidin (Streptomyces avidinii) (P22629 whole entry, looked up): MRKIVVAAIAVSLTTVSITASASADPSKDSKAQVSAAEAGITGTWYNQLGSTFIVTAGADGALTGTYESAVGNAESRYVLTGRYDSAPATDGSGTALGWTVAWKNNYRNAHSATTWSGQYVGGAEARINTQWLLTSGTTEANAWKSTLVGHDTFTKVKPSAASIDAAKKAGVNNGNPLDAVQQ
# Sequence of Fibroblast growth factor 2 (Homo sapiens) (P09038 whole entry, looked up): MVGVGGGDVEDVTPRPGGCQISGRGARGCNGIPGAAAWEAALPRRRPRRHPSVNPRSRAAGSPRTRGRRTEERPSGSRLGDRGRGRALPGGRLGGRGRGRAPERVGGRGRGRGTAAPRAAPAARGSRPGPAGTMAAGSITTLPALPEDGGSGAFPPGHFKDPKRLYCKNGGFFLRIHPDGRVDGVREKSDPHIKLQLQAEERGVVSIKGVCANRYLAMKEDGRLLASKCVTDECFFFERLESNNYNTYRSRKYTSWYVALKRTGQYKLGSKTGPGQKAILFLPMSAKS
Compound,composite z-score [1],composite z-score [2],composite z-score [3],composite z-score [4],composite z-score [5],composite z-score [6],z-score [7],composite z-score (Lefty1),composite z-score [8],z-score [9],composite z-score [10],z-score [11],z-score [12],z-score [13],z-score [14],composite z-score [15],composite z-score [16],composite z-score (Torsin-1A (Homo sapiens) [17]),composite z-score (Torsin-1A (Homo sapiens) [18]),composite z-score [19]
C=CCC(OC(C)=O)[C@@H]1[C@@H](N(Cc2cc3ccccc3o2)C(=O)Cc2ccc(OC)cc2)c2cc(OCCCO)ccc2N1C(=O)Cc1ccc2ccccc2c1 (stereo not given in full),0.305,-0.866,0.102,0.136,0.279,-0.662,0.432,-0.173,0.116,-0.1 (inactive),-0.211,-0.392 (inactive),0.334 (inactive),1.25 (inactive),0.775 (inactive),0.0489,-0.155,-0.773,-1.01,-0.155
CC(=O)NCCCC[C@@H]1NC(=O)[C@@H]2C[C@H](C(=O)NCCCCCC[N+](C)(C)C)[C@H](c3ccc(O)cc3)N2C1=O,3.45,0.377,-0.153,0.333,1.41,1.56,-0.856,0.907,0.78,0.32 (inactive),0.0463,0.159 (inactive),0.795 (inactive),-0.675 (inactive),-0.293 (inactive),-0.314,-0.105,0.0055,0.885,1.75
COC(=O)[C@@H]1N=C(c2ccc(OCCCO)cc2)O[C@@H]1c1ccccc1CN=[N+]=[N-],-0.125,0.943,0.841,0.38,0.233,-0.633,0.22,-0.119,0.939,-0.0813 (inactive),-0.257,-1.04 (inactive),-0.245 (inactive),-0.268 (inactive),0.0126 (inactive),0.551,0.177,-1.73,-0.938,0.0121
COc1ccc([Si](C)(C)[C@@H]2[C@@H](CCO)O[C@]3(C(=O)N(Cc4ccccc4)c4ccc(N5C(=O)c6ccccc6Oc6ccccc65)cc43)[C@H]2C)cc1,0.176,0.106,0.0875,-0.0507,0.0192,-0.539,-0.0766,0.172,0.204,0.762 (inactive),-0.204,-5.7 (inactive),-0.332 (inactive),1.07 (inactive),1.07 (inactive),-0.059,-0.128,-0.642,-0.32,0.459
C[N+](C)(C)CCCC[C@@H]1NC(=O)[C@H]2C[C@@H](C(=O)NCCCCCNC(=O)CS)[C@@H](c3ccc(O)cc3)N2C1=O,2.82,0.785,0.336,0.9,1.07,0.826,0.455,0.349,0.215,-1.2 (inactive),0.084,-0.523 (inactive),-1.39 (inactive),0.0084 (inactive),-0.165 (inactive),0.354,-0.045,0.327,0.891,0.748
C=CCC(OC(C)=O)[C@@H]1[C@@H](N(Cc2cccc3ccccc23)C(=O)c2cccc3ccccc23)c2cc(OCCCO)ccc2N1C(=O)Cc1ccc2ccccc2c1 (stereo not given in full),0.866,-0.0855,0.119,-0.438,0.832,0.448,0.169,0.093,0.457,1.06 (inactive),-0.0137,-1.61 (inactive),0.576 (inactive),-0.36 (inactive),0.272 (inactive),-0.166,0.0497,-1.07,-0.736,0.882
NCCCC[C@@H]1NC(=O)[C@H]2C[C@@H](C(=O)NCc3ccc(F)cc3)[C@@H](c3ccc(O)cc3)N2C1=O,2.05,0.969,-0.145,0.165,1.32,1.32,-0.724,0.296,1.2,0.242 (inactive),-0.0979,0.12 (inactive),-0.0714 (inactive),0.143 (inactive),0.421 (inactive),0.829,0.0963,1.18,2.58,1.11
COC(=O)[C@@]1(Cc2ccccc2)[C@H]2c3cc(C(=O)N4CCCC4)n(Cc4ccc(C(F)(F)F)nc4)c3C[C@H]2CN1C(=O)c1ccccc1,0.472,1.28,1.23,1.06,0.778,-0.38,1.32,0.333,1.05,2.36 (inactive),0.836,-2.97 (inactive),0.519 (inactive),0.0075 (inactive),-0.611 (inactive),1.78,0.446,1.03,0.774,-0.878
COCCOC(=O)N1C(=O)[C@@]2(c3cc(C#CCNC(N)=O)ccc31)[C@H](C(=O)NC[C@H](O)c1ccccc1)[C@H]1C(=O)O[C@H](c3ccccc3)[C@H](c3ccccc3)N1[C@@H]2c1ccc(OCCO)cc1,0.991,1.16,0.707,0.884,1.18,0.581,-0.71,0.753,0.851,-0.496 (inactive),0.0906,-0.8 (inactive),-0.297 (inactive),-0.606 (inactive),-0.965 (inactive),0.516,-0.192,0.131,0.219,0.783
Cc1ccc(S[C@]2(C(=O)NCCCN(C)C)CC(=O)N(Cc3ccccc3Cl)[C@@H]2c2ccc(CO)cc2I)cc1,-0.704,-0.522,0.404,-1.05,-0.667,-1.09,0.935,-0.767,1.17,-0.543 (inactive),-0.256,-0.826 (inactive),0.601 (inactive),0.0924 (inactive),0.752 (inactive),-0.245,-0.157,-0.601,-0.679,-0.995
